Active and inactive are the calls of the source. Unless noted, no stated cut-off is given here; in the data, active means inhibition above about 44%; inactive means the rest.
Biological target: Steroidogenic factor 1 (Homo sapiens) (UniProt Q13285)
Assay: SF1 (NR5A1) inverse agonists, counter-screen for LRH-1 inverse agonist project, cell-based, luminescence, high throughput (AID 651614);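 further: cells cotransfected with StAR promoter reporter and SF1 expression vector; 0% = vehicle on cells with receptor and 100% = vehicle on cells lacking receptor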
Settings: cell-based SF1 luciferase reporter, at 3.6 µM, hits give high values

Chain of Steroidogenic factor 1 (Homo sapiens) (Q13285 whole entry, looked up): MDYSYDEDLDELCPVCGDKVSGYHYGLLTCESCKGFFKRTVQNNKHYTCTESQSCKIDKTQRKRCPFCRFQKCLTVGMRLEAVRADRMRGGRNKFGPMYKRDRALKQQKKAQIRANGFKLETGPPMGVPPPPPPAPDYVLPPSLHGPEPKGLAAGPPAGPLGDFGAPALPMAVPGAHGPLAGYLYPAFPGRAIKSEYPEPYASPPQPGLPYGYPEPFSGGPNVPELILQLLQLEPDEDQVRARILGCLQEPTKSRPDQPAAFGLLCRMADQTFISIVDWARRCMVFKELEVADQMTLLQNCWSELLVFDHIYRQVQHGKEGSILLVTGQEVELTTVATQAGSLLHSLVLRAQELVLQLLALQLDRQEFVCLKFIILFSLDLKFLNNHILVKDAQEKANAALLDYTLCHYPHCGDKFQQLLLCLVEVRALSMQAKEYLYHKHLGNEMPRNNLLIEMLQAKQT

SMILES | inhibition
Nc1nc2ccccc2cc1C(=O)NCc1ccc(-c2ccccc2)cc1 | 58.6% (active)
C/C(=N/N1CCN(Cc2cccc3ccccc23)CC1)c1cccnc1 | -2.52% (inactive)
Cc1ccc(SCc2ccc(C(=O)NCc3ccncc3)cc2)cc1 | 53.1% (active)
CCN(CC)S(=O)(=O)c1ccc(N2CCOCC2)c(NC(=O)c2[nH]c(C)c(C(C)=O)c2C)c1 | 25.8% (inactive)
CCOc1ccc(NC(=O)COC(=O)C2CCC(=O)N2)c([N+](=O)[O-])c1 (stereo not drawn) | 43.6% (active)
Cc1ccc(NC(=O)CCl)c(C)c1 | 63.2% (active)
O=C(CSc1n[nH]c(-c2ccccn2)n1)Nc1ccc(Cl)cc1 | 67.1% (active)
O=[N+]([O-])c1ccc(S(=O)Cc2ccccc2)c([N+](=O)[O-])c1 (stereo not drawn) | 22.4% (inactive)
COc1ccc(C2=CC(=O)OC3(CCCC3)O2)cc1 | 54.5% (active)
OCC1OC(n2cnc3c(/C=C(\O)c4ccccc4)ncnc32)C(O)C1O (stereo not drawn) | -0.35% (inactive)
CCCc1cc(NCC2CCCO2)n2c(nc3ccccc32)c1C#N (stereo not drawn) | 35.5% (inactive)
C#Cc1cc(N2CCN(C(=O)c3ccoc3)CC2)n2nc(-c3cccc(Cl)c3)cc2n1 | 62.4% (active)
CCC(=O)N1CCN(c2ccc(NC(=O)c3ccc([N+](=O)[O-])o3)cc2)CC1 | 68.4% (active)
COc1ccc(CCNC(=O)c2ccc(CSc3ccc(Cl)cc3)o2)cc1OC | 23.4% (inactive)
CC(=O)Nc1sc2c(c1-c1nc3ccccc3s1)CN(C(C)C)CC2 | 61.1% (active)
COc1ccccc1NC(=O)CN1CCN(CC(=O)Nc2ccc(S(N)(=O)=O)cc2)CC1 | 47.7% (active)
O=C(COC(=O)c1ccccc1O)Nc1ccc(N2CCOCC2)cc1 | 60.4% (active)
O=C(CN1C(=O)NC2(CCCCCC2)C1=O)Nc1ccc([N+](=O)[O-])cc1 | 59.6% (active)
CC1CCCC(C)N1C(=O)COC(=O)Cc1ccc(Cl)cc1 (stereo not drawn) | 41.8% (inactive)
CC(=O)CSc1nc(N)c(C#N)c(-c2cccs2)c1C#N | 62.7% (active)

SMILES | inhibition
Cc1cccc(NC(=O)COC(=O)c2cccs2)c1C | 56.8% (active)
Cc1cc([N+](=O)[O-])ccc1NC(=O)CSc1nnc(C)n1C | 47.1% (active)
COc1ccc(OC)c(C2NC(=O)c3sc(=S)n(-c4ccccc4)c3N2)c1 (stereo not drawn) | 45.4% (active)
CN(C)c1ccc(CN(C(=O)C2COc3ccccc3O2)C2CCS(=O)(=O)C2)cc1 (stereo not drawn) | 39.1% (inactive)
COc1ccc(CCNC(=O)COC(=O)C23CC4CC(CC(Br)(C4)C2)C3)cc1 | 53.9% (active)
CN(CCC#N)Cc1cc(=O)oc2ccc3ccccc3c12 | 46.2% (active)
O=[N+]([O-])c1ccc(N2CCCC2)nc1N1CCCC1 | 56.1% (active)
O=c1c2ccccc2ncn1Cc1ccco1 | 18.4% (inactive)
Cc1cccc(OCC(=O)Nc2ccncc2)c1C | 61.9% (active)
O=C(COC(=O)c1cccc(O)c1)Nc1ccc(N2CCOCC2)cc1 | 54.6% (active)
CCOc1ccc(NC(=O)CSc2nnc(C(C)C)n2CC)cc1 | 50.3% (active)
O=[N+]([O-])c1ccc(N2CCCC2)cc1NC1CC1 | 47.3% (active)
O=C(Nc1ccc2[nH]c(=O)[nH]c2c1)c1ccc([N+](=O)[O-])o1 | 65.8% (active)
NC(=O)C1CCN(C(=O)COc2ccc3c4c(c(=O)oc3c2)CCC4)CC1 | 36.4% (inactive)
O=C(C(Cl)c1ccccc1)N1CCOCC1 (stereo not drawn) | 54.5% (active)
CC(=O)N1CCc2c(sc(NC(=O)CCS(=O)(=O)c3ccccc3)c2C#N)C1 | 55.1% (active)
Cc1ccc(NC(=O)CSc2nc3[nH]c(=O)cc(O)c3s2)c(Br)c1 | 46.5% (active)
CC(=O)N1CCc2c(sc(NC(=O)CCS(=O)(=O)c3ccc(C)cc3)c2C#N)C1 | 43.6% (active)
CCOc1ccc(NC(=O)COC(=O)COc2cccc3c2OC(C)(C)C3)cc1 | 60.5% (active)

System: not listed separately
Assay: VP16 transactivation reporter inhibitors, counter-screen for LRH-1 inverse agonist project, cell-based, luminescence, high throughput (AID 651615; in the data active means inhibition above about 33%)
Settings: Gal4-VP16 luciferase reporter cells, at 3.6 µM, hits give high values

SMILES | inhibition
Nc1nc2ccccc2cc1C(=O)NCc1ccc(-c2ccccc2)cc1 | 55.9% (active)
C/C(=N/N1CCN(Cc2cccc3ccccc23)CC1)c1cccnc1 | -2.08% (inactive)
Cc1ccc(SCc2ccc(C(=O)NCc3ccncc3)cc2)cc1 | -0.6% (inactive)
CCN(CC)S(=O)(=O)c1ccc(N2CCOCC2)c(NC(=O)c2[nH]c(C)c(C(C)=O)c2C)c1 | -200% (inactive)
CCOc1ccc(NC(=O)COC(=O)C2CCC(=O)N2)c([N+](=O)[O-])c1 (stereo not drawn) | -7.9% (inactive)
Cc1ccc(NC(=O)CCl)c(C)c1 | -43.6% (inactive)
O=C(CSc1n[nH]c(-c2ccccn2)n1)Nc1ccc(Cl)cc1 | 41.4% (active)
O=[N+]([O-])c1ccc(S(=O)Cc2ccccc2)c([N+](=O)[O-])c1 (stereo not drawn) | 16.7% (inactive)
COc1ccc(C2=CC(=O)OC3(CCCC3)O2)cc1 | -0.06% (inactive)
OCC1OC(n2cnc3c(/C=C(\O)c4ccccc4)ncnc32)C(O)C1O (stereo not drawn) | -27.3% (inactive)
CCCc1cc(NCC2CCCO2)n2c(nc3ccccc32)c1C#N (stereo not drawn) | 1.26% (inactive)
C#Cc1cc(N2CCN(C(=O)c3ccoc3)CC2)n2nc(-c3cccc(Cl)c3)cc2n1 | 23.7% (inactive)
CCC(=O)N1CCN(c2ccc(NC(=O)c3ccc([N+](=O)[O-])o3)cc2)CC1 | -25% (inactive)
COc1ccc(CCNC(=O)c2ccc(CSc3ccc(Cl)cc3)o2)cc1OC | 30.3% (inactive)
CC(=O)Nc1sc2c(c1-c1nc3ccccc3s1)CN(C(C)C)CC2 | 80.7% (active)
COc1ccccc1NC(=O)CN1CCN(CC(=O)Nc2ccc(S(N)(=O)=O)cc2)CC1 | -15.6% (inactive)
O=C(COC(=O)c1ccccc1O)Nc1ccc(N2CCOCC2)cc1 | -1.07% (inactive)
O=C(CN1C(=O)NC2(CCCCCC2)C1=O)Nc1ccc([N+](=O)[O-])cc1 | 9.06% (inactive)
CC1CCCC(C)N1C(=O)COC(=O)Cc1ccc(Cl)cc1 (stereo not drawn) | 0.05% (inactive)
CC(=O)CSc1nc(N)c(C#N)c(-c2cccs2)c1C#N | 35% (active)

SMILES | inhibition
Cc1cccc(NC(=O)COC(=O)c2cccs2)c1C | 9.54% (inactive)
Cc1cc([N+](=O)[O-])ccc1NC(=O)CSc1nnc(C)n1C | -3.16% (inactive)
COc1ccc(OC)c(C2NC(=O)c3sc(=S)n(-c4ccccc4)c3N2)c1 (stereo not drawn) | -4.35% (inactive)
CN(C)c1ccc(CN(C(=O)C2COc3ccccc3O2)C2CCS(=O)(=O)C2)cc1 (stereo not drawn) | 1.92% (inactive)
COc1ccc(CCNC(=O)COC(=O)C23CC4CC(CC(Br)(C4)C2)C3)cc1 | 4.71% (inactive)
CN(CCC#N)Cc1cc(=O)oc2ccc3ccccc3c12 | 5.57% (inactive)
O=[N+]([O-])c1ccc(N2CCCC2)nc1N1CCCC1 | -3.67% (inactive)
O=c1c2ccccc2ncn1Cc1ccco1 | 0.81% (inactive)
Cc1cccc(OCC(=O)Nc2ccncc2)c1C | 36.1% (active)
O=C(COC(=O)c1cccc(O)c1)Nc1ccc(N2CCOCC2)cc1 | -6.64% (inactive)
CCOc1ccc(NC(=O)CSc2nnc(C(C)C)n2CC)cc1 | -3.19% (inactive)
O=[N+]([O-])c1ccc(N2CCCC2)cc1NC1CC1 | -3.08% (inactive)
O=C(Nc1ccc2[nH]c(=O)[nH]c2c1)c1ccc([N+](=O)[O-])o1 | -11.8% (inactive)
NC(=O)C1CCN(C(=O)COc2ccc3c4c(c(=O)oc3c2)CCC4)CC1 | -10.9% (inactive)
O=C(C(Cl)c1ccccc1)N1CCOCC1 (stereo not drawn) | -10.2% (inactive)
CC(=O)N1CCc2c(sc(NC(=O)CCS(=O)(=O)c3ccccc3)c2C#N)C1 | -11% (inactive)
Cc1ccc(NC(=O)CSc2nc3[nH]c(=O)cc(O)c3s2)c(Br)c1 | -1.62% (inactive)
CC(=O)N1CCc2c(sc(NC(=O)CCS(=O)(=O)c3ccc(C)cc3)c2C#N)C1 | -1.4% (inactive)
CCOc1ccc(NC(=O)COC(=O)COc2cccc3c2OC(C)(C)C3)cc1 | -1.47% (inactive)
